High-throughput results from PubChem BioAssay.
KCNQ2 block – rat KCNQ2 potassium channel inhibitors, primary screen, cell-based, CHO-K1, FluxOR thallium flux, B-score | Potassium voltage-gated channel subfamily KQT member 2 (Rattus norvegicus), O88943 | 20 min; active compounds read low | B-score at 10 µM | actives 1.1% (n = 310,000) | AID 2156, 2009;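 active means fluorescence ratio B-score at most minus 3 library SDs, with starting brightness B-score within 2 library SDs, cut at about -5.5 in these data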
KCNQ2 pot – potentiators of rat KCNQ2 potassium channel. Potassium voltage-gated channel subfamily KQT member 2 (Rattus norvegicus), O88943. CHO-K1 KCNQ2, FluxOR thallium flux fluorescence; active compounds read high. B-score at 10 µM. actives 0.54% (n = 310,000). AID 2239, 2010;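 active means fluorescence ratio B-score at least 3 SD of library B-scores, with initial fluorescence B-score within 3 of them, cut at about 5.3 in these data; same plate scores as AID 2156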;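 further: B-score of peak minus minimum over baseline fluorescence ratio after K+ and Tl+ stimulus; positive B-score means potentiation of KCNQ2 with more thallium influx and brighter signal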
Kir21 confirm – mouse Kir2.1 channel blockers, retest, confirmation, cell-based, FluxOR thallium flux, duplicate. actives 41% (n = 2,300). Kir2.1-expressing cells, FluxOR thallium flux fluorescence; active compounds read low. Tl flux remaining, % of negative control (active compounds read low), % at 10 µM. shares compounds with KCNQ2 pot;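 active means Primary-screen hit whose thallium flux fell at least 3 control SD below untreated wells in both duplicates, with normal baseline fluorescence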;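 further: 0% = blank wells without stimulus and 100% = stimulated no-compound controls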
HEK293 Tl flux – counter-screen for Kir2.1 inhibitors: effect in parental HEK293 cells; FluxOR thallium flux fluorescence; 0% = unstimulated blank wells; actives 19% (n = 2,300); FluxOR signal as % of negative control (100 = no effect), % at 10 µM; AID 2105; shares compounds with KCNQ2 pot;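 active means dye signal at least 3 control SD above or below untreated wells in both duplicates, raw fluorescence within 3, either direction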;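 further: percent is based on the flux ratio of peak minus minimum fluorescence over baseline F0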
CHO-K1 ctr – nonspecific thallium flux increase in parental CHO-K1, confirmation, counter-screen for KCNQ2 potentiator project, cell-based, FluxOR thallium flux, duplicate. shares compounds with KCNQ2 pot. parental CHO-K1 cells, FluxOR thallium flux fluorescence; zero = vehicle mean+3SD, 100% = vehicle-minus-blank window. actives 43% (n = 1,200). activity increase over 3SD of controls, % at 10 µM. AID 2282, 2010;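 active means signal rise of at least 3 SD above the untreated control mean, in both duplicate wells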;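 further: counter screen of KCNQ2 potentiator hits so any rise reflects channel-independent effects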
KCNQ1 pot spec – human KCNQ1 channel potentiation off-target, confirmation, selectivity assay for KCNQ2 potentiator project, cell-based, CHO, FluxOR thallium flux. activation over 3SD threshold, % at 10 µM. actives 28% (n = 1,200). CHO KCNQ1 stable, FluxOR thallium flux fluorescence; beyond 3SD, as % of vehicle-control signal. AID 2283, 2010. shares compounds with KCNQ2 pot;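 active means fluorescence ratio rise of at least 3 SD of vehicle wells above their mean, in both replicate wells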;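 further: 0% = vehicle mean plus 3 SD and 100% = vehicle minus unstimulated blank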
KCNQ2 pot confirm – rat KCNQ2 channel potentiators, confirmation, cell-based, CHO, FluxOR thallium flux, duplicate. CHO-KCNQ2 cells, FluxOR thallium flux fluorescence. shares compounds with KCNQ2 pot. AID 2287, 2010. potentiation, less the hit threshold, % at 10 µM. actives 68% (n = 1,200);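 active means fluorescence ratio rising 3 SD or more over the vehicle control mean in both replicates, plus primary screen hit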;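 further: peak minus minimum thallium fluorescence divided by baseline after K/Tl stimulus; 0% = vehicle mean plus 3 SD and 100% = vehicle minus unstimulated blank difference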
Kir2-1 sel – mouse Kir2.1 channel activation off-target, confirmation, selectivity assay for KCNQ2 potentiator project, cell-based, HEK293, FluxOR thallium flux | actives 2% (n = 1,200) | activity over 3SD threshold, % at 10 µM | shares compounds with KCNQ2 pot | HEK293 Kir2.1, FluxOR thallium flux fluorescence;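 active means fluorescence ratio rise of at least 3 SD above the vehicle-control mean, seen in both replicates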;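 further: 0% = vehicle mean plus 3 SD and 100% = vehicle minus no-stimulus blank window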
KCNQ2 W236L pot – potentiators of retigabine-insensitive KCNQ2 W236L, mechanism study for KCNQ2 potentiator project, cell-based, rat KCNQ2 W236L, CHO, automated patch clamp; shares compounds with KCNQ2 pot; automated patch clamp current; current increase over 3SD of negative controls (%), active compounds read high, % at 25 µM; actives 10% (n = 940); AID 2558, 2010;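 active means current increase at least 3 SD of the untreated controls above them in both duplicate recordings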
Target sequence (O88943 whole entry W236L, looked up): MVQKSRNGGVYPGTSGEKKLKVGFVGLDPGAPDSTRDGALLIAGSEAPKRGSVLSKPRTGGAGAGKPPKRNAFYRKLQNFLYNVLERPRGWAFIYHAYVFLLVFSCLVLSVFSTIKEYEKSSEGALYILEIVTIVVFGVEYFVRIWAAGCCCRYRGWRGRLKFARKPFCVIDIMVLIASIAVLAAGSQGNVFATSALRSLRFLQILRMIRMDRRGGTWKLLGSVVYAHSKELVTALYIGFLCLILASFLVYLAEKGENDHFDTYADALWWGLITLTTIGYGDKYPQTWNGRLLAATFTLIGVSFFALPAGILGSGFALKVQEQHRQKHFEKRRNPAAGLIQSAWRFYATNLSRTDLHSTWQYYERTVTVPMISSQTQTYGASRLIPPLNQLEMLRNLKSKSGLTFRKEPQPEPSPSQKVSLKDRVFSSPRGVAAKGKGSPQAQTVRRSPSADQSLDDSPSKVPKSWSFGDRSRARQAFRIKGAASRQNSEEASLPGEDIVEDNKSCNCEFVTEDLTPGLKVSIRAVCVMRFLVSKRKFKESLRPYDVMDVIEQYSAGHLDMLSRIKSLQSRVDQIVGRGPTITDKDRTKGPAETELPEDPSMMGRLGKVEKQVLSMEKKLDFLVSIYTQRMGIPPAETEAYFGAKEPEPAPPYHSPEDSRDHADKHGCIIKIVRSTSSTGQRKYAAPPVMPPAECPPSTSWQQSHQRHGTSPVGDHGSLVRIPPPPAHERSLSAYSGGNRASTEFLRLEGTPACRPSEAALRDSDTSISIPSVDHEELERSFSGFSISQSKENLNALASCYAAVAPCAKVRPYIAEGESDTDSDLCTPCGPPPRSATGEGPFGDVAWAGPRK
* = called active by the depositor; i = inactive; · = not tested or not shown. Most compounds without a hit are left out; they make up all but 1.6% or so of the library.

SMILES	KCNQ2 block	KCNQ2 pot	Kir21 confirm	HEK293 Tl flux	others
COc1ccc(OCC(=O)Nc2cc(-c3nn(C)c(=O)c4ccccc34)ccc2N2CCOCC2)cc1	i	·	·	·
Cc1ccc(C)c2[nH]c(=O)c(CN(Cc3ccco3)C(=S)NCC3CCCO3)cc12 (configuration not stated)	i	·	·	·
COc1ccccc1NC(=O)c1c(N=Cc2ccccc2O)cnn1C	i	11.6*	i	i	CHO-K1 ctr=46.6*;KCNQ1 pot spec=64.1*;KCNQ2 pot confirm=-12.1;Kir2-1 sel=-28.4
COc1ccc(OC)c(CN2CCCC(CO)C2)c1 (configuration not stated)	i	0.8	·	·
COc1ccccc1CNCC(O)(c1ccc(F)cc1)c1ccc(F)cc1	i	·	53.0%*	i
Cc1ccc(C#CC[N+]2(C)CCCCC2)cc1	i	·	·	·
Cc1cc(N=Cc2cc(Br)ccc2O)no1	i	9.12*	i	i	CHO-K1 ctr=-17.5;KCNQ1 pot spec=-7.0;KCNQ2 pot confirm=0.8*;Kir2-1 sel=-21.7;KCNQ2 W236L pot=i
CCN(Cc1ccccc1)Cc1ccc(OCc2ccccc2)c(OC)c1	i	·	·	·
COc1ccc(COC[C@H](C)[C@H](O)[C@@H](C)[C@H]2OC(=O)[C@@H]2C)cc1	i	1.15	·	·
Cc1ccc(NC(=O)NCCCc2ccccc2)cc1	i	6.27*	i	i	CHO-K1 ctr=5.9*;KCNQ1 pot spec=71.4*;KCNQ2 pot confirm=-2.7;Kir2-1 sel=-35.9;KCNQ2 W236L pot=i
CCCn1c2ccccc2c2cnn(CC(=O)N3CCN(C4CCCCC4)CC3)c(=O)c21	i	9*	i	i	CHO-K1 ctr=-7.4;KCNQ1 pot spec=35.0*;KCNQ2 pot confirm=19.6*;Kir2-1 sel=-45.6;KCNQ2 W236L pot=i
Cc1cc(C)c(S(C)(=O)=O)c(Oc2cccc(C(F)(F)F)c2)n1	i	·	·	·
Cc1cccc(C)c1OCC(O)CN1CCC(CN2C(=O)c3cccc4cccc(c34)C2=O)CC1 (configuration not stated)	i	5.71*	i	i	CHO-K1 ctr=49.6*;KCNQ1 pot spec=-15.7;KCNQ2 pot confirm=-21.6;Kir2-1 sel=-27.4
CC1=CCC2C(=O)N(c3ccc(OC(=O)c4ccco4)cc3)C(=O)C2C1 (configuration not stated)	i	·	63.5%*	128.5%*
Clc1cc(Br)ccc1OCCCNCc1ccccc1	i	·	·	·
CCOc1ccc2[nH]c(=O)c(CN(Cc3cccs3)C(CC)c3nnnn3C(C)(C)CC)cc2c1 (configuration not stated)	i	·	·	·
O=C(NCCC1=CCCCC1)C1CC(=O)N(Cc2ccccc2)C1 (configuration not stated)	i	·	·	·
Cc1cc(N2CCN(C)CC2)nc2ccc(NC(=S)N3CCC4(CC3)OCCO4)cc12	i	·	·	·
Cc1ccc(NC(=O)COc2coc(CN3CCc4ccccc43)cc2=O)cc1Cl	i	·	·	·
C#CCOCCOCCOCCNc1nc(N2CCN(C(=O)[C@H](Cc3ccc(O)cc3)n3cc(CCO)nn3)CC2)nc(N2CCN(C(=O)[C@H](Cc3ccc(O)cc3)n3cc(CCO)nn3)CC2)n1	i	0.99	·	·
Cc1cc(/C=C(\C#N)C(=O)NCc2ccco2)c(C)n1-c1cccnc1	i	0.47	·	·
COc1ccc(NC(C)(C)c2nnnn2-c2c(C)cccc2C)cc1	i	0.63	·	·
O=C(CSc1ccc2ccccc2n1)Nc1ccc(N2CCOCC2)cc1	i	·	·	·
Clc1ccc(COn2c(-c3ccc(Cl)cc3)nc3ccccc32)cc1	i	·	·	·
Cc1cccc(C(=O)NNC(=S)NC(=O)c2ccccc2)c1	i	0.69	·	·
SMILES	KCNQ2 block	KCNQ2 pot	Kir21 confirm	HEK293 Tl flux	others
CC(C)Cc1nc(SCC(=O)N2CCCCC2)c2c(=O)n(C)c(=O)n(C)c2n1	i	26.8*	i	i	CHO-K1 ctr=-24.0;KCNQ1 pot spec=-4.9;KCNQ2 pot confirm=121.3*;Kir2-1 sel=-15.7;KCNQ2 W236L pot=i
Cc1ccc(C(=O)NCCCc2ccccc2)c(Cl)c1	i	·	·	·
Cc1cccc(NC(=O)NCCCCc2ccccc2)c1	i	·	·	·
COc1ccc(C2=NOC(Cn3c(Cc4ccc(Cl)cc4)nc4c3c(=O)n(C)c(=O)n4C)C2)cc1 (configuration not stated)	i	5.4*	i	i	CHO-K1 ctr=6.7*;KCNQ1 pot spec=-39.1;KCNQ2 pot confirm=-12.7;Kir2-1 sel=-24.1
C[C@@H]1CC=C[C@H]2[C@H]1C(=O)N(Cc1ccccc1)[C@H]2c1ccc(C(F)(F)F)cc1	i	·	·	·
CCc1nc(OCC(=O)c2ccccc2)c(C#N)c2c1COC(C)(C)C2	i	9.58*	i	i	CHO-K1 ctr=57.0*;KCNQ1 pot spec=-5.9;KCNQ2 pot confirm=20.5*;Kir2-1 sel=-47.5;KCNQ2 W236L pot=i
CCN(CC)CC(=O)Nc1ccc([N+](=O)[O-])cc1	i	·	·	·
Cc1ccc(NC(=S)NC(=O)c2sc3ccccc3c2Cl)c(C(=O)O)c1	i	13.7*	i	i	CHO-K1 ctr=2.0*;KCNQ1 pot spec=-14.9;KCNQ2 pot confirm=28.7*;Kir2-1 sel=-20.1;KCNQ2 W236L pot=i
Cc1snnc1C(=O)NC(=S)Nc1ccccc1	i	5.95*	i	239.0%*	CHO-K1 ctr=-22.4;KCNQ1 pot spec=-13.8;KCNQ2 pot confirm=34.5*;Kir2-1 sel=-16.7;KCNQ2 W236L pot=i
C=C(C)COc1ccc(-c2nc(N)nc(C)c2-c2ccc(OC)cc2)c(O)c1	i	·	·	·
Cc1ccc(Nc2nc(N)nc(CN3CCN(c4ccccc4)CC3)n2)cc1Cl	i	·	·	·
CCc1ccc(NC(=O)c2ccc(F)c(S(=O)(=O)N(CC)c3ccccc3)c2)cc1	i	·	·	·
O=C(NC1=NCCS1)c1cc(-c2cccc(Br)c2)nc2ccccc12	i	·	·	·
CSc1nc2ccc3nc(NC(=O)c4ccc(C)cc4)sc3c2s1	i	0.66	·	·
CCn1c(-c2cc3c(C(F)(F)F)nn(C)c3s2)n[nH]c1=S	i	·	·	·
Cc1ccc(Nc2cc(C)nn2-c2nc(C)cc(=O)[nH]2)cc1	i	17.4*	i	269.0%*	CHO-K1 ctr=59.7*;KCNQ1 pot spec=44.6*;KCNQ2 pot confirm=41.8*;Kir2-1 sel=-29.6;KCNQ2 W236L pot=i
Cc1cccc(NC(=O)C2(c3cccs3)CCOCC2)n1	i	·	·	·
COc1ccc(C(=O)O/N=C/c2ccc(S(=O)(=O)c3ccc(Cl)cc3)nc2)cc1	i	·	·	·
Cc1ccc(C(C)(C)C)c(SCC(=O)Nc2nnc(C)s2)c1	i	1.37	·	·
